This passage reports outcome and AC50 results from PubChem BioAssay (EPA / NIEHS).

The structures appear in SMILES notation. A structure can be active in one record and inactive in another. Activity calls are given as the source filed them. How the source made its calls: active means hit-call score of the fitted dose curve at least 0.9, where 1 is the maximum; inactive means score below 0.9.

Read-out in the assay: Epidermal growth factor receptor (EGFR), EGFR (gene 1956)
Nature of the assay: BSK_hDFCGF_EGFR: BioMAP Diversity Plus: hDFCGF Assay for Epidermal growth factor receptor (EGFR) Biomarker Activity (AID 2283057). The following applies: primary human foreskin fibroblasts; actives raise or lower the signal. The method, then:
BSK_hDFCGF is a cell-based, multiplexed-readout assay that uses foreskin fibroblast, a human skin primary cell, with measurements taken at 24 hours after chemical dosing in a 96-well plate.BSK_hDFCGF_EGFR is an assay component measured in the BSK_hDFCGF assay. It measures EGFR antibody related to regulation of gene expression using ELISA technology.Data from the assay component BSK_hDFCGF_EGFR was analyzed into 1 assay endpoint. This assay endpoint, BSK_hDFCGF_EGFR, was analyzed with bidirectional fitting relative to DMSO as the negative control and baseline of activity. Using a type of binding reporter, gain or loss-of-signal activity can be used to understand changes in the signaling as they relate to the gene EGFR. Furthermore, this assay endpoint can be referred to as a primary readout, because this assay has produced multiple assay endpoints where this one serves a signaling function. To generalize the intended target to other relatable targets, this assay endpoint is annotated to the kinase intended target family, where the subfamily is receptor tyrosine kinase.
The levels of cell surface (or secreted, indicated by the prefix "s") biomarker endpoints were measured by ELISA. Overt cytotoxicity to cells in confluent adherent cultures (all systems other than the BT system) was assessed by measuring total protein levels using sulforhodamine B (SRB) staining in parallel cultures at the time of biomarker measurements, indicated as SRB endpoints. For proliferation assays for adherent cell types, individual cell types are cultured at sub-confluence and relative cell numbers quantified by SRB staining at time points optimized for each system (48 h: 3C and CASM3C systems; 72 h: BT and HDF3CGF systems; 96 h: SAg system). SRB was performed by staining cells with 0.1% SRB after fixation with 10% TCA and reading wells at 560 nm.Viability and proliferation of PBMC (T cells) was quantified by Alamar Blue reduction for the SAg and BT systems. For PBMC viability (referred to as PBMC Cytotoxicity within the assay endpoint names), cells were plated (75,000/well in a 96-well plate) and then chemical samples added for 1 h before addition of activators, SEB and TSST-1 (20 ng/mL final concentration each). Cells were incubated for 90 h. Then, Alamar Blue (20 uL/well) (Invitrogen, Cat DAL1100) was added for 6 h, and the plates were read with a fluorescence microplate reader at 546/580 nm (excitation/emission). For PBMC proliferation, cells were plated and activated as above but incubated for only 16 h prior to addition of Alamar Blue. Plates were read after 6 h.
With `CCNc1nc(N)nc(Cl)n1`, the result was inactive.

With `CCOC(=O)C(C)Oc1ccc(Oc2cnc3cc(Cl)ccc3n2)cc1` (stereo not given), the result was inactive.

`O=C(c1ccccc1)C1CCCCC1`: the result was inactive.

Broadly, the AC50 is the concentration giving half of the maximal activity seen. Take `N#CSCSc1nc2ccccc2s1`: the AC50 is 2.01 µM (active) and the result was inactive.

For the compound `C[C@]12CC[C@@H]3c4ccc(O)cc4C[C@@H](CCCCCCCCCS(=O)CCCC(F)(F)C(F)(F)F)[C@H]3[C@@H]1CC[C@@H]2O` (stereo not given in full), the result was inactive.

As for `S=C([S-])NCCNC(=S)[S-].[Mn+2]`, the AC50 was 0.149 µM (active).

For the compound `CCCCCOC(=O)COc1cc(N2C(=O)C3=C(CCCC3)C2=O)c(F)cc1Cl`, the result was inactive.

`CSC(=O)c1cccc2nnsc12`: the outcome was inactive.

As for `CCOC(=O)NCCOc1ccc(Oc2ccccc2)cc1`, the result was inactive.

For `CCCN(CCC)c1c([N+](=O)[O-])cc(C(F)(F)F)c(N)c1[N+](=O)[O-]`, the outcome was inactive.

In the case of `CCCOC(=O)c1ccc(C(=O)OCCC)nc1`, the result was inactive.

Consider `CCCCC(CC)COC(=O)c1ccccc1C(=O)O` (stereo not given), for which the outcome was inactive.

As to `CCCCOCCOCCOCc1cc2c(cc1CCC)OCO2`, the result was inactive.

As to `CCCN(CCC)C(=O)SCC`, the result was inactive.

On to `C#CCOC(=O)[C@@H](C)Oc1ccc(Oc2ncc(Cl)cc2F)cc1`, for which the outcome was inactive.

`COCCO`: the result was inactive.

Consider `O=C(O)c1ccccc1`, for which the result was inactive.

Take `COC(=O)c1ccc(CNS(C)(=O)=O)cc1S(=O)(=O)NC(=O)Nc1nc(OC)cc(OC)n1`: the outcome was inactive.

For `CC(C)(C)[C@@H](O)[C@@H](Cc1ccc(Cl)cc1)n1cncn1`, the result was inactive.

With `CCCCOC(=O)C(C)Oc1ccc(Oc2ccc(C(F)(F)F)cn2)cc1` (stereo not given), the result was inactive.

Turning to `C[C@]12C[C@H](O)[C@H]3[C@@H](CCC4=CC(=O)CC[C@@]43C)[C@@H]1CC[C@@H]2C(=O)CO`, the outcome was inactive.

Take `CC1(C)C(C=C(Cl)Cl)C1C(=O)OCc1cccc(Oc2ccccc2)c1` (stereo not given): the AC50 was 8.28 µM (active).

Consider `COC(=O)c1ccccc1S(=O)(=O)NC(=O)Nc1nc(OC(F)F)cc(OC(F)F)n1`, for which the result was inactive.

As for `CCOC(=O)[C@H](C)Oc1ccc(Oc2nc3ccc(Cl)cc3o2)cc1`, the result was inactive.

Consider `CC(C)CCCCCCc1ccc(O)cc1`, for which the AC50 is 12.2 µM (active).

Take `OB(O)O`: the outcome was inactive.

`CCOC(=O)COc1cc(-n2ncc(C(F)(F)F)c(C)c2=O)c(F)cc1Cl`: the result was inactive.

Consider `S=C(S)NCCNC(=S)S.[Mn+2].[S-]C([S-])=NCCN=C([S-])[S-].[Zn+2]`, for which the result was inactive.

Turning to `c1ccc(Nc2ccccc2)cc1`, the AC50 was 34.1 µM (active).

For `CCN(CC)C(=O)c1cccc(C)c1`, the result was inactive.

For the compound `CCOC(=O)C(C)Oc1ccc(Oc2nc3ccc(Cl)cc3o2)cc1` (stereo not given), the outcome was inactive.

As for `c1ccc2[nH]c(-c3cscn3)nc2c1`, the result was inactive.

As for `C#C[C@]1(O)CC[C@H]2[C@@H]3CCC4=CC(=O)CC[C@@H]4[C@H]3CC[C@@]21CC`, the result was inactive.

With `Oc1ccc(C(c2ccc(O)cc2)C(Cl)(Cl)Cl)cc1`, the AC50 was 13.3 µM (active).

As to `CCCOC(=O)NCCCN(C)C`, the outcome was inactive.

As for `O=C(c1ccc(O)cc1O)c1ccc(O)cc1O`, the result was inactive.

Take `CC(C)(c1ccc(O)cc1)c1ccc(O)cc1`: the outcome was inactive.

Consider `CCN(Cc1c(F)cccc1Cl)c1c([N+](=O)[O-])cc(C(F)(F)F)cc1[N+](=O)[O-]`, for which the result was inactive.

Turning to `CCOC(=O)c1ccc(O)cc1`, the result was inactive.
